Our source for the binding signal values is publication PMC10726135, “HNF4α isoforms regulate the circadian balance between carbohydrate and lipid metabolism in the liver”.

In all, about 18,000 sequences were measured (“log2 normalized intensity”: median about 0.36, highest 2% from about 7.3 on). For the sample, the highest values were picked, then their nearest neighbours and some sequences at random.

The assay has as its target T1, HNF4alpha8 (COS-7 nuclear extract) (Homo sapiens, UniProt P41235-5 1-452).
T1 sequence: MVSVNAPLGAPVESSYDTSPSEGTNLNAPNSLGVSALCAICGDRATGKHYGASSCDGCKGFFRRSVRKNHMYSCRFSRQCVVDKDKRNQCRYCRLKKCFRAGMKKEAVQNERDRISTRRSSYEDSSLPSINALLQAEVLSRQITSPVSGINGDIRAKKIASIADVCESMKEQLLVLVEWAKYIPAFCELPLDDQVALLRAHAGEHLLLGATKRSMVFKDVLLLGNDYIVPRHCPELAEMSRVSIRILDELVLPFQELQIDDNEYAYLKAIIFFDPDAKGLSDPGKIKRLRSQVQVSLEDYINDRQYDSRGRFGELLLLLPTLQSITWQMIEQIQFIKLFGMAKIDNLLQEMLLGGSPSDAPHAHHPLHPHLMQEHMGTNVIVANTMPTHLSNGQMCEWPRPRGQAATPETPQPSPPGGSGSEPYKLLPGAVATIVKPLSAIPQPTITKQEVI
Nature of the assay: protein-binding microarray; COS-7 nuclear extract on double-stranded Agilent 4x180k PBM; binding buffer, salt, pH and temperature not given in the material; high values mean tight binding. Conditions: chain copies: 2; label: 3' end of strand 1 on the slide; dsDNA, one strand shown. The gist of the method:
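Binding signal was defined as the normalized, background-corrected gProcessedSignal reported by Agilent software. It came from nuclear extracts of COS-7 cells transiently transfected with a human HNF4α isoform expression vector, applied to a custom Agilent SurePrint G3 4x180k array. That array held ~44,000 test sequences in quadruplicate as double-stranded ~60-nt oligonucleotides, and bound HNF4α was imaged at 2-µm resolution on an Agilent G2565CA scanner.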
For “ATTGACATTTGGGGTCAGATAATTCTTTGCGCCTAGGGAGATTAGAGTATCGGTCGA”, the binding signal is 2.42 log2 normalized intensity.

In the case of “ATCCCCTCCTGGACTTTGGTCTCATGGGCCGCCTAGGGAGATTAGAGTATCGGTCGA”, the binding signal was determined as 7.4 log2 normalized intensity.

“TCACAGTGTGGGGCAAATCTGAGGTCAAAGGCCTAGGGAGATTAGAGTATCGGTCGA”: the binding signal came to 2.51 log2 normalized intensity.

In the case of “CTCAAGTGACCTTTGACCTCTGGCCTTTGCGCCTAGGGAGATTAGAGTATCGGTCGA”, the binding signal was 10.3 log2 normalized intensity.

Take “AGCCCCAACCCACTGTTGCCCCTTCCAAAGGCCTAGGGAGATTAGAGTATCGGTCGA”: the binding signal amounted to 4.73 log2 normalized intensity.

As to “TAAGGAGCTGAGTCATAGTGGACTTTGCCTGCCTAGGGAGATTAGAGTATCGGTCGA”, the binding signal came to 7.86 log2 normalized intensity.

“TCACAATGGGGCATGACTTGTTATCACCTGGCCTAGGGAGATTAGAGTATCGGTCGA”: the binding signal was 0.285 log2 normalized intensity.

In the case of “AGACATCGACCTTTGTGGGCTTCAGACATTGCCTAGGGAGATTAGAGTATCGGTCGA”, the binding signal is 2.32 log2 normalized intensity.

“ACTGCTTACCCTGCAGTGTGACCTTTGCCTGCCTAGGGAGATTAGAGTATCGGTCGA”: the binding signal was found to be 8.52 log2 normalized intensity.

As for “TTTGTCACATTCCAGACTTTGTACAAGGGCGCCTAGGGAGATTAGAGTATCGGTCGA”, the binding signal came to 3.1 log2 normalized intensity.

Regarding “TCAAAGTCCAAATAGCGCTAACTCTATATCGCCTAGGGAGATTAGAGTATCGGTCGA”, the binding signal stood at 0.779 log2 normalized intensity.

Regarding “CTTTGATAGCCAAGCCAACCAGGAGAATTTGCCTAGGGAGATTAGAGTATCGGTCGA”, the binding signal came to 2.31 log2 normalized intensity.

For “AAAGTTCAGTTGCAAAGAACAGAATCCAGTGCCTAGGGAGATTAGAGTATCGGTCGA”, the binding signal was -0.777 log2 normalized intensity.

“TGTTTGTTTTGAGATAGGGTCTTGCTTTGTGCCTAGGGAGATTAGAGTATCGGTCGA”: the binding signal came out at 1.3 log2 normalized intensity.

Turning to “TCAGGGGTCAATGTGCACATTCGAAGTTTTGCCTAGGGAGATTAGAGTATCGGTCGA”, the binding signal worked out at 4.86 log2 normalized intensity.

In the case of “CTATAGTTATCTCTGCTGATAGCATAAAGCGCCTAGGGAGATTAGAGTATCGGTCGA”, the binding signal is 0.212 log2 normalized intensity.

For “GGTTGCCCAGGGAGAGCTGGACTTTCATCTGCCTAGGGAGATTAGAGTATCGGTCGA”, the binding signal was 5.54 log2 normalized intensity.

Turning to “AAATTATTACTCCCACCGTGTGTGCACTTTGCCTAGGGAGATTAGAGTATCGGTCGA”, the binding signal was 3.9 log2 normalized intensity.

Take “TGTCAGGAACAACTTCGGGAATCTGACCTTGCCTAGGGAGATTAGAGTATCGGTCGA”: the binding signal was determined as 4.3 log2 normalized intensity.

With “CAGGGTGGGGTCTCGCTGCTTCGGCCTTTGGCCTAGGGAGATTAGAGTATCGGTCGA”, the binding signal is 1.11 log2 normalized intensity.

Consider “TCTGATGCCATGATAAGCAGTGTGGACTTTGCCTAGGGAGATTAGAGTATCGGTCGA”, for which the binding signal was found to be 7.54 log2 normalized intensity.

In the case of “ATAGCGCCCACACTGCCCATCCCCACTGAAGCCTAGGGAGATTAGAGTATCGGTCGA”, the binding signal was found to be 3.12 log2 normalized intensity.

Regarding “GACTTTGAACTTCATGTGTGGTGCAGATTCGCCTAGGGAGATTAGAGTATCGGTCGA”, the binding signal was found to be 2.1 log2 normalized intensity.

Consider “GCCATCTGGTGGACTTTGCTCTGCTCATTTGCCTAGGGAGATTAGAGTATCGGTCGA”, for which the binding signal was found to be 7.25 log2 normalized intensity.

“TGGTGCAAAGGTCAGGACAAGGCTCTGGTGGCCTAGGGAGATTAGAGTATCGGTCGA”: the binding signal stood at 4.55 log2 normalized intensity.

“GGTTGTCAGACTGGTGTAGTGGGGAGGGCAGCCTAGGGAGATTAGAGTATCGGTCGA”: the binding signal was determined as 1.35 log2 normalized intensity.

As for “GGACTTCGAATGGTATGCTAGAGTACTTGGGCCTAGGGAGATTAGAGTATCGGTCGA”, the binding signal is 1.51 log2 normalized intensity.

Take “AAAAGGATGCTAGGTTTGTGAGTCCAAAGGGCCTAGGGAGATTAGAGTATCGGTCGA”: the binding signal is 5.08 log2 normalized intensity.

With “GGCATGGGAAGCAGTGAGGGTGGGTTCAAAGCCTAGGGAGATTAGAGTATCGGTCGA”, the binding signal was 1.64 log2 normalized intensity.

Consider “CCCATCGACCTTTGCTCCCGACTCTGAGGCGCCTAGGGAGATTAGAGTATCGGTCGA”, for which the binding signal was 5.95 log2 normalized intensity.

As for “ATAAATAAAGCCCTGGGGTAATAAAAGTGTGCCTAGGGAGATTAGAGTATCGGTCGA”, the binding signal amounted to -0.134 log2 normalized intensity.

Consider “TGGACTTTGGTCCTGGTCAGACTTGCCACGGCCTAGGGAGATTAGAGTATCGGTCGA”, for which the binding signal came out at 5.42 log2 normalized intensity.

For the sequence “TGCCCAGCTTGAATCACTCACTGACCTCTTGCCTAGGGAGATTAGAGTATCGGTCGA”, the binding signal stood at 4.46 log2 normalized intensity.

As for “GAGAAGTGAACTTTGCCCTCTCTTTCTGGAGCCTAGGGAGATTAGAGTATCGGTCGA”, the binding signal stood at 8.26 log2 normalized intensity.

As to “GCCATGGACTGCTGACCTTTGAACCCTGAGGCCTAGGGAGATTAGAGTATCGGTCGA”, the binding signal turned out to be 10.3 log2 normalized intensity.

On to “TTATATCAGAGGAATGTCTGACCAACCTGTGCCTAGGGAGATTAGAGTATCGGTCGA”, for which the binding signal was 0.807 log2 normalized intensity.

Regarding “GAAGGAGCACCAATGACCTTTGACCCTTCTGCCTAGGGAGATTAGAGTATCGGTCGA”, the binding signal is 11.2 log2 normalized intensity.

For the sequence “AGATTTGAATATGTACATGGACTTTGAACCGCCTAGGGAGATTAGAGTATCGGTCGA”, the binding signal turned out to be 10.6 log2 normalized intensity.

Consider “AAAGTTTCCTCTCCTGCCCTACTCCCTTAAGCCTAGGGAGATTAGAGTATCGGTCGA”, for which the binding signal stood at 2.63 log2 normalized intensity.

“AGGGATTGTTTAGGTACAAAGTCCATTGGAGCCTAGGGAGATTAGAGTATCGGTCGA”: the binding signal worked out at 8.46 log2 normalized intensity.

With “AGTCAATCCCGTGGACTTTGCCTGCCCATCGCCTAGGGAGATTAGAGTATCGGTCGA”, the binding signal is 5.08 log2 normalized intensity.

Consider “ACCACTTTGAAATAGTGACCTCTGCTGGCCGCCTAGGGAGATTAGAGTATCGGTCGA”, for which the binding signal amounted to 3.43 log2 normalized intensity.

For “TGCAGTTTCCCTATTCTCAGTGATATAAAAGCCTAGGGAGATTAGAGTATCGGTCGA”, the binding signal is 0.942 log2 normalized intensity.
